# A selection: hits, their analogues and other compounds. The true share with any hit is near 2%.
# Shn3 inh set2 = inhibitors of Schnurri-3 3'UTR reporter in osteoblasts; Clone20 osteoblast Shn3 3'UTR firefly luciferase, 24 h; inhibition, % at 12.5 µM; AID 588674; 360,000 tested, 0.52% active;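 active = mean inhibition of at least 75% with every replicate also reaching 75%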;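 also: 0% = median of neutral control wells and 100% = pilot-screen positive control compound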
# CF NFkB inh = inhibitors of cystic fibrosis induced NF-kB; KKLEB NF-kB-GFP reporter, PAF-induced, GFP fluorescence overnight; 360,000 tested, 0.86% active; AID 588850; inhibition, % at 5 µM;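 active = at least 50% inhibition at 5 µM, scaled per plate between neutral and stimulator controls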;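 also: PAF is a Pseudomonas aeruginosa culture filtrate used as stimulus; plate controls were PAF-stimulated DMSO wells for no effect and unstimulated DMSO wells for full effect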
# KKLEB cytotox = reduces viability of KKLEB cystic fibrosis airway cells | activity change (cytotoxicity), % at 5 µM | KKLEB CF airway cells viability, ATPlite luminescence, overnight; active compounds read low; cells stimulated with P. aeruginosa culture filtrate | 360,000 tested, 0.36% active | AID 602141;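 active = corrected activity change at or below -50% at 5 µM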
# LGR2 antag = Drosophila LGR2 receptor signaling inhibition. inhibition, % at 9.99 µM. HEK293 LGR2, CRE-luciferase, bursicon-stimulated, 4 h. 380,000 tested, 0.35% active. AID 720647;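 active = drop in luminescence signal, shown as inhibition above about 50% in the replicate tests, limit read from the data, passing the limit was not always enough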;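 also: agonist challenge used bursicon conditioned medium at about half maximal strength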
# PAX8 reporter = PAX8 transcriptional activity inhibition; RMG-I TPO-luciferase reporter, SteadyGlo, 24 h; inhibition, % at 12.6 µM; 360,000 tested, 1.2% active;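 active = mean replicate inhibition at least 60% with every replicate also reaching 60%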;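 also: luciferase light reporting Pax8 driven TPO promoter activity; plate controls were median of neutral control wells for no effect and mitoxantrone controls for full effect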
# EWS-Fli inh = inhibitors of EWS/Fli oncoprotein transcriptional activity; A673 NR0B1-luciferase reporter, viability-normalised; inhibition, % at 12.6 µM; 350,000 tested, 0.67% active; AID 651661;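 active = mean inhibition of at least 50% after viability correction, with every replicate also passing that limit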;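 also: firefly luciferase signal divided by Alamar Blue viability fluorescence both relative to DMSO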
# CF NFkB inh conf = confirmation of cystic fibrosis induced NF-kB inhibitors | shares compounds with CF NFkB inh | KKLEB CF airway cells, PAF-induced NF-kB-GFP fluorescence, overnight | inhibition, % at 5 µM | 1,300 tested, 64% active; in the data active = inhibition above about 40%;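 also: stimulus PAF is a Pseudomonas aeruginosa filtrate and not platelet activating factor; plate controls were DMSO wells with stimulus for no effect and unstimulated DMSO wells for full effect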
# * hit, by the source's call; / = no result shown.
SMILES,Shn3 inh set2,CF NFkB inh,KKLEB cytotox,LGR2 antag,PAX8 reporter,EWS-Fli inh,CF NFkB inh conf
CCOC(C[n+]1c(-c2ccccc2)cc(C)cc1-c1ccccc1)OCC,3,-8,2,13,67*,10,/
COC(=O)[C@@H]1[C@@H](CO)[C@@H]2Cn3c(ccc(-c4ccccc4)c3=O)[C@H]1N2S(=O)(=O)c1ccccc1C,/,/,/,14,-3,1,/
C=C(CO)CC1CC(O)[C@]2(C)OC3CC4OC5C[C@]6(C)O[C@]7(C)CCC8OC9C[C@]%10(C)OC%11C(C)=CC(=O)OC%11CC%10OC9C[C@@H](C)C8OC7CC6O[C@]5(C)C/C=C\C4OC3CC2O1 (stereo partly specified),8,-6,3,8,32,14,/
CCCCn1nnnc1C(CCc1ccccc1)N1CCC(n2c(=O)[nH]c3ccccc32)CC1 (stereo unspecified),18,88*,-9,106*,81*,15,74*
CCOC(=O)C(O)(c1ccc(NC(=S)NC(=O)c2ccc(Cl)cc2Cl)cc1)C(F)(F)F (stereo unspecified),23,2,-6,6,-6,/,/
COC(=O)[C@@H]1[C@@H](CO)[C@@H]2Cn3c(ccc(-c4ccccc4F)c3=O)[C@H]1N2C(=O)C1CC1,/,/,/,4,2,-4,/
COc1ccc(C(c2nnnn2-c2ccc3c(c2)OCCO3)N2CCC(n3c(=O)[nH]c4ccccc43)CC2)cc1 (stereo unspecified),14,61*,5,12,10,0,35
C=C1C(C)C2C(Cc3ccccc3)NC(=O)C23OC(=O)/C=C/C(O)CCCC(C)C/C=C/C3C1O (stereo unspecified),65,76*,-29,8,93*,-12,97*
NC(N)=N/N=C/c1cn(-c2ccccc2)nc1-c1cccs1,0,10,-24,106*,17,6,/
NC(=O)c1cc([N+](=O)[O-])cc([N+](=O)[O-])c1,-18,-6,10,/,15,-1,/
O=C1C=CC(=O)C2C1C1(Cl)C(Cl)=C(Cl)C2(Cl)C1(Cl)Cl (stereo unspecified),33,54*,-1,5,5,-1,31
CC(=O)c1c(C)n(C2CCCCC2)c2ccc(O)cc12,14,96*,-14,25,-12,4,100*
C[C@@H]1C[C@@H]([C@H](O)CC2CC(=O)NC(=O)C2)C(=O)[C@@H](C)C1,92*,68*,5,79*,/,42,105*
COc1ccc(C#Cc2ccc([C@H]3[C@@H](CO)N4CCCCN(C(=O)Cc5ccncc5)C[C@H]34)cc2)cc1,/,/,/,-20,-13,/,/
COC(=O)[C@H]1[C@H](CO)[C@H]2Cn3c(ccc(-c4ccc(F)cc4)c3=O)[C@@H]1N2Cc1cccnc1,/,/,/,6,/,-13,/
COc1ccc2c(c1)[nH]c1c(C)nccc12,27,57*,6,35,-24,16,83*
CC(=O)OC1(C)CC(C)C(=O)C(C(O)CC2CC(=O)NC(=O)C2)C1 (stereo unspecified),95*,81*,-44,/,/,43,114*
COc1ccc(-n2nnnc2C(CCc2ccccc2)N2CCC(n3c(=O)[nH]c4ccccc43)CC2)cc1 (stereo unspecified),20,75*,-17,101*,104*,4,88*
CCCCCN1C(=O)c2ccccc2[C@@]2(C(=O)OCC)Cc3cc(OC)ccc3[C@@H]12,/,/,/,64*,23,23,/
COc1cc2c(cc1OC)[C@@H]1C(=O)c3ccc4c(c3O[C@@H]1CO2)C[C@H](C(C)C)O4,78,1,2,10,12,44,/
COc1ccc(-n2nnnc2C(CCSC)N2CCC(n3c(=O)[nH]c4ccccc43)CC2)cc1 (stereo unspecified),18,81*,-24,-3,48,9,70*
CCC(C)C(NC(=O)CCCNC(=O)CCC(=O)OC1O[C@H]2OC3(C)CC[C@H]4[C@H](C)CCC(C1C)C24OO3)C(=O)O (stereo partly specified),87*,7,6,-1,74*,34,/
N#Cc1cccc(-c2ccc([C@H]3[C@@H](CO)N4CCCCN(C(=O)Cc5cccnc5)C[C@H]34)cc2)c1,/,/,/,9,-10,-2,/
CCOC(=O)C1C(=O)NC2(C)CC1c1cc(OC)ccc1O2 (stereo unspecified),89*,9,7,/,/,/,/

# Screening results from PubChem BioAssay.
